# This is a sample that favours compounds with a hit; in the whole collection about 4.2% have one here.
# PfHsp90 yeast 2: growth inhibition of PfHsp90-expressing yeast, primary screen, antimalarial PfHsp90 inhibitor project, S. cerevisiae, BacTiter-Glo luminescence, single point, set 2 | inhibition, % at 9.4 µM | BacTiter-Glo ATP, 48 h; yeast lacking PDR1 and PDR3 efflux regulators | AID 504621, 2011 | actives 0.32% (n = 310,000);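 active = every replicate shows inhibition above about 80%, whatever the replicate mean, limit read from the data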;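 note: 0% = DMSO neutral controls and 100% = 20 µM radicicol positive controls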
# TIM10 inh: growth inhibitors of isogenic TIM10 control yeast, primary screen, counter-screen for tim10-1 yeast inhibitor project, luminescence, uHTS; S. cerevisiae TIM10 strain growth, BacTiter-Glo luminescence, 24 h; inhibition, % at 10 µM; actives 1.4% (n = 330,000);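 active = inhibition of 40% or more at the single tested concentration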;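 note: wild-type TIM10 isogenic control strain grown at permissive 25 °C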
# NALP1 yeast inh: NALP1 inflammasome inhibitors in reconstituted yeast, colorimetric, S. cerevisiae, triplicate retest; S. cerevisiae NALP1/ASC/caspase-1 growth, X-gal OD620, 72 h; inhibition, % at 10 µM; actives 0.61% (n = 280,000); AID 2071, 2009; in the data active = inhibition mostly above about 24%, no sharp cut-off; inactive = mostly below about 32%
# NALP3 yeast inh: NALP3 inflammasome inhibitors in reconstituted yeast, primary screen, luminescence, uHTS. Yeast reconstituted NLRP3/ASC/caspase-1, beta-gal luminescence, 24 h. inhibition, % at 10 µM. actives 0.39% (n = 330,000). AID 2825, 2010;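 active = inhibition of 50% or more; inactive = inhibition below 50%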;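 note: plate controls were induced DMSO wells for no effect and uninduced yeast grown without galactose for full effect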
# tim10-1 inh: growth inhibitors of tim10-1 mutant yeast, primary screen, luminescence, uHTS; actives 2.2% (n = 330,000); inhibition, % at 20 µM; S. cerevisiae tim10-1 ts strain growth, BacTiter-Glo, 24 h;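 active = inhibition of at least 40%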;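 note: mutant grown at 25 °C; 0% = DMSO wells with yeast and 100% = wells holding no yeast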
# tim23-1 inh: growth inhibitors of tim23-1 mutant yeast, primary screen, luminescence, uHTS | actives 1.3% (n = 330,000) | inhibition, % at 20 µM | AID 463212, 2010 | S. cerevisiae tim23-1 growth, BacTiter-Glo luminescence, 24 h;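 active = growth inhibition of the mutant yeast at or above 50%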;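 note: temperature-sensitive mutant grown at 25 °C; plate controls were DMSO-treated mutant yeast for no effect and medium wells lacking yeast for full effect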
# tim10-1 conf: growth inhibitors of tim10-1 mutant yeast, confirmation, single concentration, luminescence, S. cerevisiae | S. cerevisiae tim10-1 ts strain growth, BacTiter-Glo, 24 h | actives 56% (n = 7,400) | inhibition, % at 20 µM | shares compounds with tim10-1 inh;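 active = inhibition of yeast growth at or above a set limit in either of two repeat tests at 20 µM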;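 note: tim10-1 mutant grown at permissive 25 °C to find synthetic lethal compounds; 0% = DMSO yeast wells and 100% = medium wells without yeast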
# Active calls of the source: *; . = no result given.
SMILES,PfHsp90 yeast 2,TIM10 inh,NALP1 yeast inh,NALP3 yeast inh,tim10-1 inh,tim23-1 inh,tim10-1 conf
S=C(NCCc1ccc(Cl)cc1)NC1CCCC1,-5,9,-28,36,43*,21,13
CCOC(=O)C1=C(C)OC(N)=C(C#N)C1c1c(C)nn(-c2ccccc2)c1Cl (centres undefined),19,24,37,-2,53*,46,34*
C=CCNC(=S)NNc1nc2c(c(=O)[nH]1)C1(CCCC1)Cc1ccccc1-2,2,34,8,-17,48*,37,38*
COc1ccc(OC)c(NC(=O)CSc2nc3n[nH]c(C)c3c(=N)n2-c2cccc(Cl)c2C)c1,0,15,8,3,43*,34,6
O=CNC1CCCc2c1[nH]c1ccc(Cl)cc21 (centres undefined),-9,30,-16,8,45*,33,28
Cc1nc(N2CCCCC2)c2c(C)c(C(=O)Nc3ccc4c(c3)OCCO4)sc2n1,-8,16,13,10,46*,49,31*
O=C(Nc1ccccc1F)c1ccc2c(c1)CCN2S(=O)(=O)c1ccccc1,5,23,20,1,40*,36,16
CSc1ccccc1OCc1cc(C(=O)N2CCSCC2)no1,3,8,10,21,14,17,.
O=C(NNc1c(Cl)cccc1Cl)c1cccs1,-2,-3,7,4,-1,-15,.
Cc1nc2c(-c3ccccc3)cnn2c(N)c1-c1ccccc1,-77,30,36,10,43*,39,39*
CCC(C)Nc1ncnc2c1cnn2Cc1ccc(Cl)cc1 (centres undefined),24,7,3,15,43*,36,28
COCCSc1nc(N)c2c3c(sc2n1)CN(C)CC3,16,14,8,17,5,12,.
Cc1nc2c3cc(F)ccc3n(Cc3ccccc3F)c2s1,-26,26,.,-34,42*,14,13
COc1cc(SC#N)ccc1N=Cc1c(C)[nH]n(-c2ccc(Cl)cc2)c1=O,-36,33,27,25,42*,34,26
CCOC(=O)C1CCCN(C(=O)c2ccc3oc(CCc4ccccc4)nc3c2)C1 (centres undefined),0,10,17,8,42*,30,8
CCOc1ccccc1NC(=O)N1CCC(NC(=O)C2CCCCC2)CC1,-29,6,16,7,0,12,.
O=C(Oc1ccc(N(C(=O)c2ccncc2)S(=O)(=O)c2ccc(F)cc2)cc1)c1ccncc1,-15,29,-1,1,26,19,.
CN1CCN(CCCNC(=O)c2ccc(/C=C3\Sc4ccccc4N(Cc4ccc(F)cc4)C3=O)cc2)CC1,10,.,23,.,.,.,.
Cc1ccc(NC(=S)NNC(=O)CSc2nnc(-c3ccc(Cl)cc3)n2C2CCCCC2)cc1,-26,25,5,16,42*,36,35*
O=C1/C(=C\c2ccc([N+](=O)[O-])cc2)CCc2ccccc21,9,37,33,21,47*,42,36*
Cc1ccc(Nc2ncc3c(=O)[nH][nH]c(=O)c3n2)cc1,-5,.,.,.,.,.,.
COC(=O)c1ccc(NC(=O)CS(=O)(=O)c2ccccc2)cc1,-6,-9,5,11,10,17,.
COc1cccc2c1nc(C)c1cc(C)oc12,-16,6,20,-5,21,17,.
O=C(Nc1ccc(N2CCN(c3ccc(C(F)(F)F)cn3)CC2)nc1)c1cccs1,4,-1,19,-13,-17,-2,.
Cc1ccc(/C=N/c2sc(Cc3ccccc3)c(C)c2C(N)=O)o1,6,33,36,11,48*,49,46*
SMILES,PfHsp90 yeast 2,TIM10 inh,NALP1 yeast inh,NALP3 yeast inh,tim10-1 inh,tim23-1 inh,tim10-1 conf
Cc1ccc(-c2nc3cnccn3c2Nc2ccc3c(c2)OCO3)o1,-2,15,24,2,37,37,.
COc1ccc(CCN2C(=S)N(C)C(=O)C2CC(=O)Nc2ccc(F)cc2)cc1 (centres undefined),.,-42,37,14,-24,-21,.
CCCCNC(=S)NNC(=O)c1cc(-c2cccnc2)nc2ccccc12,-25,22,-3,16,25,24,.
Cc1cc(C(F)F)n2nc(C(=O)Nc3sc4c(c3C#N)CCC4)nc2n1,-9,12,14,-8,42*,28,35*
O=C1CC(Sc2nnc(-c3ccccc3O)o2)C(=O)N1c1ccccc1 (centres undefined),-37,35,-10,17,26,38,.
Cc1nc(-c2ccc(NC(=O)C3CCCCC3)cc2)cs1,22,6,-1,32,14,18,.
COC(=O)C1=C(C(=O)OC)[C@@H]2N(C)c3ccc(OC)cc3[C@@]23C[C@@H](C(=O)OC)N(C(=O)c2cccs2)C3=N1,6,9,9,8,18,32,.
S=c1[nH]nc(-c2ccccc2)n1Cc1ccccc1,-11,29,4,18,39,7,.
COc1ccc(-n2c(SCC(=O)Nc3ccc4c(c3)OCO4)nc3ccccc3c2=O)cc1,.,14,22,-1,40*,32,20
O=C(NCCCNc1ccc(C(F)(F)F)cc1[N+](=O)[O-])c1ccc(Cl)cc1,12,-4,-9,38,46*,9,-2
COc1ccc(N2C(=O)CC(Sc3nnc(-c4ccccc4)o3)C2=O)cc1 (centres undefined),0,39,10,18,53*,41,55*
N/C(=N\OC(=O)CC1CCCCC1)c1ccc([N+](=O)[O-])cc1,-8,29,10,-7,70*,45,51*
C=CCN1C(=O)c2ccc(C(=O)NCC(=O)Nc3c(C)cc(C)cc3C)cc2C1=O,9,0,.,6,-25,-5,.
COc1cc(C(=O)O/N=C(\N)Cc2ccc([N+](=O)[O-])cc2)cc(OC)c1OC,.,25,0,-18,63*,22,53*
COC(=O)c1sc(NC(=O)C(C)c2ccccc2)nc1C (centres undefined),7,17,25,-7,39,39,.
CCN(CC)C(=O)Cn1cnc2sc(C(=O)N3CCN(Cc4ccc5c(c4)OCO5)CC3)c(C)c2c1=O,36,-13,6,-1,-9,15,.
CC(CCc1ccccc1)NC(=O)COC(=O)c1ccc(S(C)(=O)=O)c([N+](=O)[O-])c1 (centres undefined),-24,4,1,6,46*,18,14
c1cn2c(Nc3ccc4c(c3)OCCO4)c(-c3ccc(N4CCOCC4)cc3)nc2cn1,-7,15,.,0,6,9,.

# From PubChem BioAssay
